# ADAM10 inh: inhibits human ADAM10. actives 0.62% (n = 370,000). inhibition, % at 7 µM. recombinant ADAM10, EDANS/DABCYL FRET peptide cleavage, 3 h. O14672. AID 720582;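 active means inhibition above a per-campaign cutoff equal to the mean of compounds falling between control-based bounds plus 3 SD, cut at about 20% in these data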;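 further: 0% = DMSO wells while the 100% control is not disclosed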
# FAS TE block: FAS thioesterase (human) inhibition; recombinant FAS-TE, OMFH fluorogenic substrate, fluorescence endpoint; inhibition, % at 15 µM; AID 602261; actives 0.67% (n = 360,000);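 active means compounds whose normalised, plate-corrected inhibition of enzyme fluorescence in the single-dose primary screen is 50% or more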;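 further: 0% = DMSO with enzyme and 100% = substrate without enzyme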
# proKLK7 act: activates the human kallikrein-7 zymogen. P49862. purified proKLK7, EDANS-DABCYL substrate fluorescence; 100% is mature enzyme control, 0% vehicle. activation, % at 7 µM. actives 0.9% (n = 370,000);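 active means activation above the mean of all tested compounds plus 3 SD, computed per campaign excluding outliers beyond control limits, cut at about 13% in these data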
# GRIN3A LBD mod: NR3A (human) ligand-binding domain modulation; NR3A LBD differential scanning fluorimetry, Tm shift; 0% = protein alone, 100% = glycine-bound protein; Tm shift relative to glycine control, % at 25 µM; AID 1259313; actives 2.5% (n = 340,000);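 active means melting temperature shift of at least 10% of the positive control shift, at one fixed dose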
# ADAM17 inh: inhibitors of human ADAM17. P78536. recombinant ADAM17, EDANS/DABCYL FRET peptide cleavage. inhibition, % at 6.95 µM. actives 0.83% (n = 370,000). AID 720648;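 active means inhibition above the mean of compounds lying between control limits plus 3 SD, set per campaign, cut at about 8.5% in these data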;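 further: 0% = DMSO-only wells as the low control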
# ADAM10 confirm: confirmation of inhibitors of human ADAM10 | shares compounds with ADAM10 inh | ADAM10 QFRET peptide cleavage, EDANS fluorescence | inhibition, % at 6.95 µM | actives 1% (n = 2,100);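 active means inhibition above about 20% chosen separately for each screening run, limit read from the data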;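 further: 0% = DMSO wells and 100% = marimastat wells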
# ADAM17 counter: ADAM17 inhibition, counter-screen for ADAM10 exosite hits. actives 0.5% (n = 2,100). inhibition, % at 6.95 µM. ADAM17 QFRET peptide cleavage, EDANS fluorescence. shares compounds with ADAM10 inh;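 active means mean triplicate inhibition above the solvent-only control wells' mean plus 3 SD, cut at about 12% in these data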;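 further: 0% = DMSO wells and 100% = marimastat wells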
# ADAM10 counter: inhibits human ADAM10 in ADAM17 exosite counter-screen; shares compounds with ADAM17 inh; recombinant ADAM10, EDANS/DABCYL FRET peptide cleavage, 3 h; inhibition, % at 6.95 µM; actives 47% (n = 2,900); AID 743256;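 active means mean inhibition over the triplicate runs exceeds the activity threshold set in the earlier primary screen, cut at about 20% in these data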;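 further: 0% = DMSO wells and 100% = marimastat wells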
# ADAM17 confirm: human ADAM17 inhibition, confirmation. shares compounds with ADAM17 inh. recombinant ADAM17, EDANS/DABCYL QFRET peptide cleavage. inhibition, % at 6.95 µM. actives 65% (n = 2,900). AID 743257;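 active means mean inhibition across replicates above the hit cutoff set in the primary screen, cut at about 8.5% in these data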;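 further: 0% = DMSO wells and 100% = marimastat wells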
# * hit, by the source's call; x = no result given. Hits are enriched below; roughly 4.6% of the tested compounds scored in any of these assays.
SMILES,ADAM10 inh,FAS TE block,proKLK7 act,GRIN3A LBD mod,ADAM17 inh,ADAM10 confirm,ADAM17 counter,ADAM10 counter,ADAM17 confirm
CC(C)CCNC(=O)NC(=O)CSc1nnc(COc2ccccc2Cl)o1,23*,-8,-1,-20,9.8*,3,0,6,6
O=S(=O)(CC1NCc2ccccc21)NC1CCCC1 (stereo not given),-6,x,0,x,-4,x,x,x,x
Oc1ccc2ccccc2c1C=Nn1c(-c2n[nH]c3c2CCC3)n[nH]c1=S,-29,x,0,x,-5,x,x,x,x
O=C(COc1ccc(Cl)cc1)Nc1nc(-c2cccs2)cs1,23*,23,1,3,9.7*,2,2,12,5
O=C(Nc1cccc(C(=O)O)c1)/C(=C/c1ccccc1)NC(=O)c1cccc(Br)c1,1,-2,0,0,-3,x,x,x,x
N#C/C(=C\c1ccc(O)c([N+](=O)[O-])c1)c1nc2ccccc2s1,1,20,-1,-2,0,x,x,x,x
CC(C)C[C@H](NC(=O)c1nc[nH]c1C(=O)NCC(=O)OCc1ccccc1)C(=O)OCc1ccccc1,45*,24,0,-14,24*,6,2,36*,21*
COC(=O)C1=C(C)N(Cc2cccc(C(F)(F)F)c2)C(=NCc2ccc(C(F)(F)F)cc2)NC1c1cccc(F)c1 (stereo not given),21*,x,0,x,9.4*,10,5,22*,12*
Cc1cccc(NC(=O)c2cccc(C(=O)Nc3cccc(C)c3)c2)c1,-6,-3,-1,-3,-1,x,x,x,x
O=C(Nc1ccccc1)c1cc(C2CCCCN2S(=O)(=O)Cc2cccc(C(F)(F)F)c2)on1 (stereo not given),30*,16,1,x,17*,2,1,26*,11*
CCOC(=O)COc1ccc2c3c(c(=O)oc2c1)CCCC3,-111,3,3,-3,-43,x,x,x,x
O=C(NCc1ccc(OC(F)(F)F)cc1)C1CC(c2c(Cl)cccc2Cl)=NO1 (stereo not given),21*,27,0,-7,9.5*,2,0,24*,13*
CC(C)(C)N(Cc1ccccc1)C(=O)CSc1nc2ccccc2c(=O)[nH]1,16,5,1,0,9.0*,x,x,10,6
CCO[C@H]1OC(C(=O)Nc2ccccc2)=C[C@@H](c2ccc(C(F)(F)F)cc2)[C@@H]1CCCO,27*,27,0,1,15*,4,1,30*,18*
COc1ccccc1-c1nnc2n1N=C(c1ccc3c(c1)OCO3)CS2,11,x,0,x,2,x,x,x,x
CC(C)C[C@H]1COc2cc(N3CCCC3)ccc2S(=O)(=O)N1,-7,x,0,x,-4,x,x,x,x
C[C@H]1[C@@H](OC(=O)NCc2cccc(C(F)(F)F)c2)CC[C@@]23CCCN2C(=O)CCC[C@@H]13,4,x,x,x,-2,x,x,x,x
Cn1c(=O)cc(OCCCC(=O)NCCC2=CCCCC2)c2ccccc21,-5,3,0,-6,-4,x,x,x,x
CCOC(=O)[C@]12CCCCC/C=C\1N(CCc1ccc(Cl)cc1)C(=O)[C@H]2CC(=O)NCCCCc1ccccc1,13,x,-1,x,8,x,x,x,x
COc1ccc(/C=C(/C(=O)Nc2ccccc2C(=O)NC(C)C)c2ccccc2)cc1,20*,23,-1,-12,9.6*,10,3,15,9
O=C(/C=C/c1ccc2c(c1)OCO2)Nc1nc2ccc(F)cc2s1,-1,0,-1,0,-2,x,x,x,x
COC(=O)[C@]12C[C@H](CC(=O)NCCc3ccccc3OC)C(=O)N(CCc3ccc(OC)c(OC)c3)C1=C[C@H](C1CCCC1)O[C@@H]2C,13,x,0,x,8,x,x,x,x
COc1cc(O)c(C(CCN2CCN(c3ccccc3)CC2)c2ccc3c(c2)OCO3)c(OC)c1 (stereo not given),24*,25,0,-25,12*,9,3,9,6
COc1ccc(NC(=O)c2cc(-c3cc(F)ccc3OC(C)C)n[nH]2)c(OC)c1,21*,21,0,x,15*,7,5,11,6
Cc1ccc(C(=O)N/N=C/c2c[nH]c3ccccc23)o1,0,-6,0,0,1,x,x,x,x
SMILES,ADAM10 inh,FAS TE block,proKLK7 act,GRIN3A LBD mod,ADAM17 inh,ADAM10 confirm,ADAM17 counter,ADAM10 counter,ADAM17 confirm
O=C(OC12CCCN(C1)/C(=C/c1cccnc1)C2)C1CCCCC1 (stereo not given),-4,x,0,x,0,x,x,x,x
C[C@H](CO)N1C[C@H](C)[C@@H](CN(C)S(=O)(=O)c2ccccc2)Oc2ccc(NC(=O)Nc3ccc(C(F)(F)F)cc3)cc2C1=O,33*,12,1,23*,8.8*,9,2,40*,24*
Cc1ccc(NS(=O)(=O)c2cc(C(=O)NCCSc3ccc(C)cc3)ccc2C)cc1,23*,32,0,13*,12*,7,3,38*,20*
O=C(NCC1COc2ccccc2O1)c1cccc(S(=O)(=O)N2CCN(c3ccccc3)CC2)c1 (stereo not given),21*,34,-2,7,9.9*,6,2,13,13*
CCCCCCCCN1C(=O)[C@H](CC(=O)NCc2ccc(OC)c(OC)c2)C[C@@]2(C(=O)OCC)CCCC=C12,31*,14,0,x,13*,4,1,41*,22*
N/C(=N\OC(=O)CCCc1ccccc1)c1ccccc1,6,8,0,4,-2,x,x,x,x
c1ccc(Cn2ccc3ccc(-c4ccc5ccn(Cc6ccc7ccccc7c6)c5c4)cc32)cc1,-32,x,-3,x,-12,x,x,x,x
O=C(COc1ccc(Br)cc1)N1CCN(c2ccc([N+](=O)[O-])c(N3CCCCC3)c2)CC1,24*,28,0,-4,11*,8,1,32*,18*
COc1ccc(NC(=O)c2cccc(Oc3ccccc3)c2)cn1,8,11,-1,-2,7,x,x,x,x
O=C(NN=Cc1c[nH]c2ccccc12)NN=Cc1c[nH]c2ccccc12,-9,2,-1,x,0,x,x,x,x
CCOc1ccc(CN2CCNC(=O)C2CC(=O)NCCc2cnccn2)cc1 (stereo not given),-12,-5,-1,1,1,x,x,x,x
S=C(NCCCc1ccccc1)Nc1ccccc1,-1,-1,0,-9,0,x,x,x,x

# High-throughput results (PubChem BioAssay)
